Biological target: AMP-activated protein kinase, AMPK (Homo sapiens) (UniProt P54646+O43741+P54619+Q9UGJ0+Q9Y478+Q13131+Q9UGI9)
Assay: AMP-dependent Kinase enzyme assay. An in vitro enzyme assay that detects ADP turnover that is directly proportional to AMPK activity. This uses naive AMPK that is activated during the assay with MK-8722
Format: functional
Set-up: scale not given: direction of the effect not stated beside the values
Conditions: 30 µM

Compound | Percent Effect [%]
COc1ccc(OC2CCN(C(=O)c3ccc(C(C)=O)s3)CC2)cc1 | -2.68
CCC(=O)Nc1cccc(OCC(=O)N(C)CCCC2CCCO2)c1 (centres undefined) | 11.8
NC(=O)CC1CCN(c2cncc(OCc3ccccc3)n2)CC1 | 20.6
Cc1cn2nc(N(C)C3CCCN(c4cccnn4)C3)sc2n1 (centres undefined) | 2.94
CCc1ccccc1OCCN(C)C(=O)CN1CCCC1 | -130
COc1nc2c(cc1C(=O)NC(C)Cc1cnccn1)CCC2 (centres undefined) | -1.98
Cc1noc(-c2ccc(N(C)Cc3cccnc3)nc2)n1 | -3.84
CS(=O)(=O)NCC1Cc2ccccc2O1 (centres undefined) | -1.87
CN(C)c1ccc(C(=O)Nc2ccn(CCc3ccncc3)n2)cn1 | 14.4
Cc1cc(=O)[nH]c(=O)n1Cc1ccccc1 | 1.77
CCN1CCCC(NC(=O)c2ccc(C)[nH]c2=O)C1 (centres undefined) | -5.78
O=C1CN([C@@H]2CC[C@@H](NS(=O)(=O)c3ccc(F)cc3)[C@H]2O)CCN1 | 2.53
CCc1ncc2c(n1)CN(c1nnc(C)c(C)c1C#N)CC2 | -14.7
O=C(c1cnco1)N1CCC(Cc2cnc3ccccc3c2)CC1 | 18.4
CC(=O)N[C@H]1CCO[C@@H](c2cccc(NC(=O)C(C)(C)C)c2)C1 | 7.76
CC(=O)N1CCC1c1nc(-c2ccc(C)s2)no1 (centres undefined) | 7.59
COc1nccc(N2CC[C@@H](N3CCCCCC3)[C@H](O)C2)c1C#N | -1.86
CO[C@@H]1CC[C@@H](NC(=O)CCc2ccc(Cl)cc2)[C@H]1O | 8.1
O=C(CN1CC(c2nc(C3CC3)no2)C1)NCc1ccc(F)cc1 | 3.03
O=S(=O)(NCc1ccnc(-n2ccnc2)c1)c1cncc(F)c1 | -5.49

Compound | Percent Effect [%]
CCS(=O)(=O)N1Cc2ccccc2CC1C(=O)OCc1c(C)noc1C (centres undefined) | -0.838
O=C(CCn1cnnn1)N1CCCC(CO)(CCCc2ccccc2)C1 (centres undefined) | 0.115
CN1CCN(CCOc2ccc(NC(=O)c3ccncc3)cc2)CC1 | 0.498
O=C(COc1ccc(-n2cccn2)nn1)NC1CCCCC1 | -0.431
O=C(NCc1ccco1)N1CCOC(c2ccccc2Cl)C1 (centres undefined) | 3.01
OC(CNCCc1nnc2ccccn12)c1ccc2c(c1)OCO2 (centres undefined) | 17.2
NC(=O)[C@@H]1Cc2ccccc2CN1CCC(=O)N1CCOCC1 | -7.78
Cc1nc2c(c(N[C@H](C(N)=O)C(C)C)n1)Cc1ccccc1OC2 | -25.7
CCc1nnc(C(C)N2CCN(CCC(=O)NC3CC3)CC2)o1 (centres undefined) | 8.34
Cc1nccc(CNC(=O)NCCC(=O)N2CCCc3ccccc32)n1 | -8.67
COc1nc2c(cc1C(=O)NC(C)Cc1cc(C)n[nH]1)CCC2 (centres undefined) | -15.8
CCOCCC(=O)Nc1cccc(Cl)c1C(N)=O | 1.82
CC(=O)N1CCC(Cc2ccc(-c3ccnn3C)nc2)CC1 | -2.26
COC(=O)N1CCCCC1C(=O)N1CCCN(c2ccnc(C)c2)CC1 (centres undefined) | -3.17
CC(C)c1cc(C2CCN(C(=O)Cn3nc4ccccc4n3)CC2)[nH]n1 | 13.1
CCn1cnnc1CNS(=O)(=O)N1CCCC1c1ccco1 (centres undefined) | -5.92
O=C(Nc1ccc(I)cc1C(=O)NCCN1CCOCC1)c1ccco1 | 12.6
O=C1NC(C(=O)NCc2cccnc2Oc2ccccc2F)CO1 (centres undefined) | 4.53
CN(Cc1nnnn1C1CC1)CC1COc2ccccc2O1 (centres undefined) | 4.32
